Screening data: PubChem, National Center for Advancing Translational Sciences (NCATS)
Hits are enriched below; roughly 12% of the tested compounds scored in any of these assays.
PI5P4K alpha inh – inhibitors of human PI5P4K alpha; P48426; PI5P4Kalpha enzyme, ADP-Glo luminescence, 60 min; stronger effect = lower value; max response, %; hit rate 1.2% among 330,000; active = max response of -50% or lower; inconclusive = between -30% and -50%; inactive = -30% or higher; also: value at the top dose of about 77 µM
Target sequence (P48426 whole entry, looked up): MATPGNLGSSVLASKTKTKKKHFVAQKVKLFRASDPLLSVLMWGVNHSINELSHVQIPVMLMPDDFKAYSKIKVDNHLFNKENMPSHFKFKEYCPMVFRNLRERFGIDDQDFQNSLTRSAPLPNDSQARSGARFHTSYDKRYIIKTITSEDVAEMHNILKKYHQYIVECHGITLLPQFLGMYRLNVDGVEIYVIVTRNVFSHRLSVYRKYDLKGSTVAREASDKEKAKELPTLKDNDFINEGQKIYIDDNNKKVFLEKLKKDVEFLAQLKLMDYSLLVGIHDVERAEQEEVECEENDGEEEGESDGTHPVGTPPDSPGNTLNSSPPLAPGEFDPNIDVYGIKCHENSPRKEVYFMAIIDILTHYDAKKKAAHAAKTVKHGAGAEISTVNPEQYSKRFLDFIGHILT
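Quantitative HTS of the MLSMR library against PI5P4Kalpha with substrate. ATP added last at 5 microM final; room temperature, 60 minutes. Remaining ATP depleted, ADP converted and read as luminescence.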
PLK1 PBD block – inhibitors of human PLK1 polo-box domain binding. Potency, µM, actives largely listed as inhibitors. hit rate 2.8% among 360,000. P53350. Plk1 PBD binding of FITC phosphopeptide, fluorescence polarization; also: series mostly up to about 57 µM; nearly all actives have a fitted effect of over 65% in size
BAZ2B inh – blocks human BAZ2B; Potency, µM (top dose mostly 114 µM), most hits filed as inhibitors; hit rate 4.4% among 360,000; Q9UIF8; AID 504333; AlphaScreen BAZ2B-H3K14Ac peptide displacement; also: nearly all actives have a fitted effect of over 60% in size
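In this displacement format the biotinylated H3(5-23) peptide acetylated at Lys14 serves as ligand at 50 nM, with BAZ2B at 50 nM in PBS pH 7.4 containing 0.01% Tween-20. Donor and acceptor beads are 10 ug/mL final.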
HP1b chromo inh – inhibitors of HP1-beta chromodomain binding to methylated histone tails; P83916; AlphaScreen HP1-beta / biotin-H3K9me3 peptide binding; Potency, µM (doses to about 114 µM), actives largely listed as inhibitors; hit rate 0.56% among 390,000; AID 540317; also: nearly all actives have a fitted effect of over 70% in size
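Compound inhibition of the preformed complex between 50 nM HP1-beta and 50 nM biotinylated H3K9me3 peptide was read by AlphaScreen. Buffer was PBS pH 7.4 with 0.01% Tween-20. Incubations ran 30 min at room temperature, with 10 ug/mL donor/acceptor beads.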
JMJD2A Tudor inh – JMJD2A Tudor domain (human) inhibition. O75164. AlphaScreen JMJD2A-Tudor / H3K4me3 peptide binding. Potency, µM (top dose mostly 114 µM), usual class: inhibitors. hit rate 4.4% among 390,000. AID 504339; also: nearly all actives have a fitted effect of over 50% in size
G9a block – inhibitors of human histone lysine methyltransferase G9a | AID 504332 | Potency, µM (top dose mostly 102 µM), hits mostly inhibitors | Q96KQ7 | G9a H3K9 monomethylation, AlphaScreen, 2 h | hit rate 8.8% among 350,000; also: nearly all actives have a fitted effect of over 75% in size
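Chemiluminescent proximity detection of H3K9 monomethylation, read after 10 min bead incubation in the dark. Reaction: 20 nM G9a, 500 nM biotin-H3K9 peptide, 20 uM SAM cofactor, 2 h, room temperature, following 15 min enzyme-compound preincubation.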
Hits are given with their value; i = inactive; ? = inconclusive; nt = no result given; [ ] = dose if it differs, or a comment. Unless noted, calls follow the shape of the dose curve; as a rule, active = well fitted curve in the direction sought with a large enough effect; inconclusive = small, poorly fitted or top-dose-only effect, or another doubt; inactive = no such curve, though single readings can be large; an effect the other way counts as inactive or inconclusive.

SMILES	PI5P4K alpha inh	PLK1 PBD block	BAZ2B inh	HP1b chromo inh	JMJD2A Tudor inh	G9a block
COc1ccccc1NCC(=O)NC(=O)NC1CCCCC1	i	i	nt	i	i	nt
CCOC(=O)CSc1nc(-c2ccccn2)ncc1OC	i	i	25.1µM	i	70.8µM	?
CSCC[C@@H](C(=O)Nc1ccc2c(c1)OCCO2)N1Cc2ccccc2C1=O	i	i	i	i	?	?
Oc1ccc(N=Nc2nc(-c3ccccc3)c(-c3ccccc3)[nH]2)cc1	i	i	11µM	i	22µM	20µM
C/C(=N\NC(=O)c1cc(C)[nH]n1)C(C)(C)C	i	i	i	i	i	i
Cn1nnnc1SCCNC(=O)C1CCC(=O)N(CCc2cccc(F)c2)C1 (configuration not stated)	i	i	i	i	i	0.16µM
CCOc1ccc(C(=O)Nc2cc(NC(=O)c3ccc(OCC)c(Cl)c3)cc(C(=O)O)c2)cc1Cl	i	?	?	?	50.1µM	?
NC(=O)Cn1c(=O)n(Cc2ccccc2)c(=O)c2cccnc21	i	i	i	i	i	i
CCCSc1ncc(Cl)c(C(=O)N(Cc2ccc(N(C)C)cc2)C2CCS(=O)(=O)C2)n1 (configuration not stated)	nt	nt	22.4µM	i	56.2µM	?
Cc1cccc(N2CCN(C(=O)c3cc4ccc5cccnc5c4[nH]3)CC2C)c1 (configuration not stated)	nt	nt	28µM	i	28µM	?
Cc1n[nH]c(=S)n1/N=C/c1ccccc1OCc1ccc(Cl)cc1Cl	i	i	i	i	i	i
COc1ccc(NC(=O)c2cccc(N3C(=O)C4C5C=CC(C6CC56)C4C3=O)c2)cc1 (configuration not stated)	i	i	i	i	i	i
CS(=O)(=O)Nc1nnc(C2CCCC2)s1	i	19µM	i	i	i	50µM
Cc1ccccc1NC(=O)c1ccc(S(=O)(=O)N(C)C)cc1	i	i	i	i	i	i
O=c1cc(CO)oc(C(Nc2ccccn2)c2ccc(C(F)(F)F)cc2)c1O (configuration not stated)	i	?	i	i	i	1.6µM
NC(=S)N/N=C/c1cccc(O)c1O	i	i	8.9µM	i	28µM	?
COc1ccc(Cl)cc1NC(=O)C(C)Sc1nncn1C (configuration not stated)	i	i	i	i	i	i
CCCNC(=O)c1ccc(Cn2cc(-c3ccc(OC)cc3)nc2C(C)N)cc1 (configuration not stated)	i	i	i	i	i	i[2.33 µM]
O=C(CN1CCN(c2nc(-c3ccc(F)cc3)cs2)CC1)NCc1ccc2c(c1)OCO2	nt	i	?	i	?	40µM
Nc1ncc(N=Nc2cc(C(=O)O)ccc2Cl)s1	-54	?	89µM	?	?	i
Cc1ccc(-c2nc(C(=O)NC3CCCCCC3)no2)cc1	i	9.5µM	nt	i	16µM	nt
COc1ccc(CC(=O)NCC(C)(C)N2CCOCC2)cc1	i	i	i	i	i	i
CC(=O)Oc1[nH]c(=O)c2cccc3c2c1CCC3	i	i	nt	nt	nt	nt
Cc1cc(C(C#N)c2cccc(Cl)c2)n2ncnc2n1 (configuration not stated)	i	i	?	i	?	8.9µM
Cc1nn(CCOc2cccc(Cl)c2)c(C)c1[N+](=O)[O-]	i	i	i	i	i	i
SMILES	PI5P4K alpha inh	PLK1 PBD block	BAZ2B inh	HP1b chromo inh	JMJD2A Tudor inh	G9a block
COc1ccc(N2CCN(c3nc(NCCc4ccc(OC)c(OC)c4)nc(OC)n3)CC2)cc1	nt	i	40µM	?	25µM	11µM
Cn1c(=O)c2c(nc(CN3CCN(Cc4ccccc4)CC3)n2Cc2cccc(Cl)c2)n(C)c1=O	i	i	i	i	i	39.8µM
Cn1nnnc1Sc1ncnc2scc(Br)c12	nt	nt	nt	i	i	nt
CCOC(=O)C1=C(CN2CCN(c3ccc(Cl)cc3)CC2)NC(=O)NC1c1ccc(OC)cc1 (configuration not stated)	nt	nt	?	i	?	i
CC1CCN(C(=S)c2ccccc2O)CC1	nt	15µM	i	?	?	?
CC1Sc2ccc(S(=O)(=O)N3CCC(C(=O)Nc4cccc(Cl)c4)CC3)cc2NC1=O (configuration not stated)	i	i	i	i	i	i
